Measurements taken from PubChem BioAssay (Tox21).
Unmarked numbers belong to inactive results. Results filed as inconclusive are left out. Entries that show only a call come without a potency. Activity calls are given as the source filed them. Unless noted, the call rests on the fitted dose curve.

What was measured:
[1] = Nuclear factor erythroid 2-related factor 2/antioxidant responsive element (Nrf2/ARE) small molecule agonists: qHTS cell viability counter screen in human keratinocytes (AID 1919968; active means well fitted curve in the direction sought with a large enough effect in the repeat runs; an effect the other way counts as inactive or inconclusive; further: nearly all actives have a fitted effect of over 55% in size; further: potency means the concentration at half of the fitted maximal effect)
How it was run: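 HaCaT ARE reporter line, 1,500 cells/well; 5 h settle, 37 C/5% CO2; cpd in DMSO pinned; 23 h exposure; CellTiter-Fluor, 1 h; fluorescence.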

[2] = Nuclear factor erythroid 2-related factor 2/antioxidant responsive element (Nrf2/ARE) small molecule agonists: luciferase reporter gene qHTS assay in human keratinocytes (AID 1919969); further: nearly all actives have a fitted effect of over 35% in size; further: potency means the concentration at half of the fitted maximal effect
[3] = target: KiSS-1 receptor (Homo sapiens) (UniProt Q969F8); experiment: Human kisspeptin (KISS1R) small molecule agonists, calcium flux assay in KISS1R-HEK293 cells (AID 1920064; active means well fitted curve in the direction sought with a large enough effect in the repeat runs; an effect the other way counts as inactive or inconclusive)
How it was run: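 Stable human KISS1R HEK293 line; 18 h plating, 37 C/5% CO2; calcium dye 1 h 37 C; compound pin transfer; kinetic fluorescence Ex/Em 480/540, 3 min.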

[4] = p53 small molecule agonists, cell-based qHTS assay with human liver microsomes (AID 1963577)
How it was run: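 Compounds act here after metabolic activation: human liver microsomes and NADPH, both at 0.5 mg/mL final, were co-added to p53RE-bla cells. Incubation ran 16 h at 37 C, followed by LiveBLAzer detection.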

[5] = p53 small molecule agonists, cell-based qHTS assay with rat liver microsomes (AID 1963578)
How it was run: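 Read-out is beta-lactamase reporter fluorescence (LiveBLAzer, 2 h, room temperature, dark) in p53RE-bla cells treated 16 h at 37 C with compound, rat liver microsomes and NADPH, both 0.5 mg/mL final.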

[6] = p53 small molecule agonists, cell-based qHTS assay with rat liver microsomes: qHTS cell viability counter screen (AID 1963580); further: nearly all actives have a fitted effect of over 45% in size; further: potency means the concentration at half of the fitted maximal effect
How it was run: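 p53RE-bla HCT-116 cells (4,000/well) rested 5 h at 37 C, then given Tox21 compounds in DMSO with rat liver microsomes (0.5 mg/mL final) plus NADPH (0.5 mg/mL final) for 16 h at 37 C. Viability read by CellTiter-Glo luminescence after 30 min at room temperature.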

[7] = p53 small molecule agonists, cell-based qHTS assay: qHTS cell viability counter screen (AID 1963581); further: nearly all actives have a fitted effect of over 45% in size; further: potency means the concentration at half of the fitted maximal effect
How it was run: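 HCT-116 p53RE-bla cells, 4,000/well, plated 5 h before compound pin transfer; 16 h at 37 C; bla substrate 2 h RT; then CellTiter-Glo, 30 min RT, luminescence.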

[8] = p53 small molecule agonists, cell-based qHTS assay (AID 1963582; active means well fitted activation curve with a large enough effect in the signal ratio in the repeat runs, not every such curve was filed as active; the % refers to the signal ratio)
How it was run: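 Reporter line: p53RE-bla. Pre-incubation 5 h, 37 C, 5% CO2; compound (DMSO, pin tool) 16 h, 37 C; B/G FRET substrate 2 h RT; fluorescence intensity read.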

[9] = target: 5-hydroxytryptamine receptor 2A (Homo sapiens) (UniProt P28223); experiment: 5-hydroxytryptamine receptor 2A (HTR2A) small molecule antagonists, cell-based qHTS assay (AID 1963586); further: nearly all actives have a fitted effect of over 45% in size; further: potency means the concentration at half of the fitted maximal effect
How it was run: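 Antagonist-mode intracellular calcium assay: DOI (4 nM) added after 5 min compound pre-incubation at room temperature to dye-loaded HTR2A-CHO cells. Fluorescence followed for 3 min, sampled every second.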

[10] = target: 5-hydroxytryptamine receptor 2A (Homo sapiens) (UniProt P28223); experiment: 5-hydroxytryptamine receptor 2A (HTR2A) small molecule agonists, cell-based qHTS assay (AID 1963587); further: nearly all actives have a fitted effect of over 30% in size; further: potency means the concentration at half of the fitted maximal effect
How it was run: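 HTR2A-CHO cells, plated 18 h at 37 C/5% CO2, dye-loaded 1 h at 37 C; compounds in DMSO added by pin tool (agonist mode). Intracellular calcium flux read as kinetic fluorescence on FDSS over 2 min at 1 s intervals.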

[11] = target: Muscarinic acetylcholine receptor M1 (Homo sapiens) (UniProt P11229); experiment: Cholinergic receptor muscarinic 1 (CHRM1) small molecule antagonists, cell-based qHTS assay (AID 1963588); further: nearly all actives have a fitted effect of over 40% in size
How it was run: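 CHRM1-CHO calcium-flux assay, antagonist mode. Cells were seeded 18 h, dye-loaded 1 h at 37 C and given compound for 5 min at RT, then acetylcholine was added at 50nM. FDSS fluorescence was read 3 min; 15 concentrations, three runs.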

[12] = target: Muscarinic acetylcholine receptor M1 (Homo sapiens) (UniProt P11229); experiment: Cholinergic receptor muscarinic 1 (CHRM1) small molecule agonists, cell-based qHTS assay (AID 1963589); further: nearly all actives have a fitted effect of over 35% in size
How it was run: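 Human M1 in stable CHO line; 18 h plating, 1 h dye load 37 C; cpd added (agonist mode); Ca2+ fluorescence kinetic read, 1 s intervals; 15 conc, 3 runs.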

[13] = target: Beta-2 adrenergic receptor (Homo sapiens) (UniProt P07550); experiment: Adrenergic beta2 receptor (ADRB2) small molecule antagonists, cell-based qHTS assay (AID 1963592); further: series mostly up to about 92 µM; nearly all actives have a fitted effect of over 50% in size
How it was run: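 Cells (CHO, stable ADRB2 overexpression) incubated 18-20hr at 37C; compounds added from DMSO; agonist mix (1nM isoproterenol, 100uM IBMX, 25uM Ro-20-1724) added; 0.5hr RT; d2-cAMP and anti-cAMP-cryptate added; 1hr RT; 665/615 nm read.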

[14] = target: D(2) dopamine receptor (Homo sapiens) (UniProt P14416); experiment: Dopamine D2 receptor (DRD2) small molecule agonists, cell-based qHTS assay (AID 1963594); further: nearly all actives have a fitted effect of over 35% in size
How it was run: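 HEK293 cells stably expressing DRD2 were cultured 24 h at 37 C, then given Ro20-1724 (0.1 mM final) and compounds for 10 min at room temperature. NKH477 (200nM) was then added for 30 min. cAMP was read by HTRF.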

[15] = target: Beta-2 adrenergic receptor (Homo sapiens) (UniProt P07550); experiment: Adrenergic beta2 receptor (ADRB2) small molecule agonists, cell-based qHTS assay (AID 1963593);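 further: CHO cells stably overexpressing human ADRB2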
How it was run: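 CHO cells stably over-expressing ADRB2 were plated overnight at 37C, then dosed with compounds plus a stimulation mix containing 100uM IBMX and 25uM Ro-20-1724 for 0.5hr at room temperature. cAMP was measured by HTRF competition, 1hr.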

[16] = target: D(2) dopamine receptor (Homo sapiens) (UniProt P14416); experiment: Dopamine D2 receptor (DRD2) small molecule antagonists, cell-based qHTS assay (AID 1963595; active means well fitted inhibition curve with a large enough effect in the signal ratio in the repeat runs, with a control signal flat; the % refers to the signal ratio)
How it was run: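 In this cell-based antagonist screen, compounds act for 10 min at room temperature before a 30 min challenge with 12 nM quinpirole and 200 nM NKH477. cAMP is quantified by HTRF competition in DRD2-HEK293 cells containing 0.1 mM Ro20-1724.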

[17] = G protein-coupled receptor (GPCR) small molecule agonists, calcium flux assay: HEK293 wild type cell line counter screen (AID 1920065)
How it was run: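 Kinetic fluorescence at Ex/Em 480/540, recorded every second over 3 min, served as the read-out after compound addition. Each compound was tested at 15 concentrations in triplicate on cells pre-loaded with calcium dye for 1 h.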

[18] = p53 small molecule agonists, cell-based qHTS assay with human liver microsomes: qHTS cell viability counter screen (AID 1963579); further: nearly all actives have a fitted effect of over 45% in size; further: potency means the concentration at half of the fitted maximal effect
How it was run: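 Cells carrying the p53 response-element beta-lactamase reporter are treated for 16 h at 37 C with test compounds in the presence of human liver microsomes and NADPH (both 0.5 mg/mL final); ATP-based CellTiter-Glo luminescence then reports viability.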

[19] = cAMP Responsive Elements (CRE) small molecule agonists, cell-based qHTS assay (AID 1963590)
How it was run: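 HEK 293T CRE-bla, 2,000 cells/well, 18 h preincubation 37 C/5% CO2; cpds (DMSO) pinned, 3 h; LiveBLAzer B/G FRET substrate, 2 h RT.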

[20] = cAMP Responsive Elements (CRE) small molecule antagonists, cell-based qHTS assay (AID 1963591; active means well fitted inhibition curve with a large enough effect in the signal ratio in the repeat runs, not every such curve was filed as active; the % refers to the signal ratio)
How it was run: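 Beta-lactamase reporter read by FRET substrate (LiveBLAzer B/G) after 2 h at room temperature. CRE-bla HEK293T cells had received compound plus 0.25 uM (final) NKH477 for 3 h at 37 °C.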

KiSS-1 receptor (Homo sapiens), sequence (Q969F8 whole entry, looked up): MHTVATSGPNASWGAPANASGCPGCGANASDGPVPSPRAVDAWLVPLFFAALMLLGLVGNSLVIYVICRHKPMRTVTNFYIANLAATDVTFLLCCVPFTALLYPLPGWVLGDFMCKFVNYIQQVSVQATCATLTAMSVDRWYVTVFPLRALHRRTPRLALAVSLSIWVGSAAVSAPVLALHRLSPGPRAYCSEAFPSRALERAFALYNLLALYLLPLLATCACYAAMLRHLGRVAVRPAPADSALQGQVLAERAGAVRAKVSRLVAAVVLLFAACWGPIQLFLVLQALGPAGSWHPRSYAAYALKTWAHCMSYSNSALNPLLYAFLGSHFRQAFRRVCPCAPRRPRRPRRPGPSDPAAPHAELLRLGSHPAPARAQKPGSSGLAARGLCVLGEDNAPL
Muscarinic acetylcholine receptor M1 (Homo sapiens), sequence (P11229 whole entry, looked up): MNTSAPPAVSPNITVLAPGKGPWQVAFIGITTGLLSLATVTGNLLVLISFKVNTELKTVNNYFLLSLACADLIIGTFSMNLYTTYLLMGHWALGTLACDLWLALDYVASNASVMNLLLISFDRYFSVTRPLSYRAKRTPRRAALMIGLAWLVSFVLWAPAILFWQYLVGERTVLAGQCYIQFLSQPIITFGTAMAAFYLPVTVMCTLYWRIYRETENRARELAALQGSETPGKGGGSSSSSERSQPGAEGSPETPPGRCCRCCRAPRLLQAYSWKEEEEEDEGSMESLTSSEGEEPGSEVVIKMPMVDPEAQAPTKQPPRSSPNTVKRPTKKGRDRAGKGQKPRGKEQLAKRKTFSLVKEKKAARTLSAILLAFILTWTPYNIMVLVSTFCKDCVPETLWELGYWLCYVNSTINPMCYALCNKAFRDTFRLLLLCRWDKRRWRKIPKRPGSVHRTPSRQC
D(2) dopamine receptor (Homo sapiens), sequence (P14416 whole entry, looked up): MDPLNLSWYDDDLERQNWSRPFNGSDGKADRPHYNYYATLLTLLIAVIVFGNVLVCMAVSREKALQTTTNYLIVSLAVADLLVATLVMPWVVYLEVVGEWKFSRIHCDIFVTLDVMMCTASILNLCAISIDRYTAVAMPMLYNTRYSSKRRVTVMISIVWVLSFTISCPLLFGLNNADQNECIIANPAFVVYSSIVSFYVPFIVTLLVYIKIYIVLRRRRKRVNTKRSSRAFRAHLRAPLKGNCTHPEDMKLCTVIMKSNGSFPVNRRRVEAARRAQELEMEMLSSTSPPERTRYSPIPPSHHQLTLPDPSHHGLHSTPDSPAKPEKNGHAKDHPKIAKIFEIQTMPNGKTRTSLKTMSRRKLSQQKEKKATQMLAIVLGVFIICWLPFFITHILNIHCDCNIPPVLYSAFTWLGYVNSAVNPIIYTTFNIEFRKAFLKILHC
5-hydroxytryptamine receptor 2A (Homo sapiens), sequence (P28223 whole entry, looked up): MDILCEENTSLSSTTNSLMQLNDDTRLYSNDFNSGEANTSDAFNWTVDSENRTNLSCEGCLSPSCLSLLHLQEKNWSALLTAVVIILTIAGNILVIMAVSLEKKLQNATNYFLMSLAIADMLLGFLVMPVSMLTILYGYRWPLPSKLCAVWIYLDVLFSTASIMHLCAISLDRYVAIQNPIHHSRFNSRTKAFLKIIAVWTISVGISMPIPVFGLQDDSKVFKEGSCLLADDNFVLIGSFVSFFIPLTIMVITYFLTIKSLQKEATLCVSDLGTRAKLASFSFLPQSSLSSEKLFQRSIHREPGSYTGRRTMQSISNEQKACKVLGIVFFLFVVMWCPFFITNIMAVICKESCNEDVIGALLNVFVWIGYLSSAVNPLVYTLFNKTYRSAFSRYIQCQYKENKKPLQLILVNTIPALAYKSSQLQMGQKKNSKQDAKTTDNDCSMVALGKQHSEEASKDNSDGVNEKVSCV
Beta-2 adrenergic receptor (Homo sapiens), sequence (P07550 whole entry, looked up): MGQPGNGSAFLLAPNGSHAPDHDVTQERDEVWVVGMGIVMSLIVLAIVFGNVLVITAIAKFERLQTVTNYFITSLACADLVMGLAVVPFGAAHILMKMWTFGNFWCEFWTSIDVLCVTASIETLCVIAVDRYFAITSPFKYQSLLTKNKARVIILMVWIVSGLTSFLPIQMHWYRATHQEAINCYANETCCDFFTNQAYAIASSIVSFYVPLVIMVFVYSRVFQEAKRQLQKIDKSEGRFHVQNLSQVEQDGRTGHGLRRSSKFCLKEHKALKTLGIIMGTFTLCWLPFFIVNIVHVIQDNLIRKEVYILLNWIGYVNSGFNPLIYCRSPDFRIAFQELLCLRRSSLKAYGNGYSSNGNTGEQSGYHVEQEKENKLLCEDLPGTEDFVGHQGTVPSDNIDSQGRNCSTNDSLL

SMILES	Potency [1]	Potency [2]	Potency [3]	Potency [4]	Potency [5]	Potency [6]	Potency [7]	Potency [8]	Potency [9]	Potency [10]	Potency [11]	Potency [12]	Potency [13]	Potency [14]	Potency [15]	Potency [16]	Potency [17]	Potency [18]	Potency [19]	Potency [20]
O=C1C=CC(=O)c2ccccc21	15.4 µM (active)	6.11 µM (active)	inactive	inactive	inactive	20.4 µM (active)	inactive	inactive	inactive	21.9 µM (active)	inactive	inactive	inactive	inactive						
COC(=O)N(C(=O)N1CO[C@@]2(C(=O)OC)Cc3cc(Cl)ccc3C2=N1)c1ccc(OC(F)(F)F)cc1	inactive	inactive	inactive	inactive	inactive	inactive	inactive	inactive	inactive	inactive	inactive	inactive	inactive	inactive	inactive	inactive				
CCCCN(CCCC)C(=S)[S-].CCCCN(CCCC)C(=S)[S-].[Ni+2]	8.42 µM (active)	2.99 µM (active)	inactive			inactive			inactive	inactive	inactive	inactive	inactive	inactive	inactive	inactive	inactive	inactive	inactive	inactive
CC(C)(c1ccc(O)c(-c2ccccc2)c1)c1ccc(O)c(-c2ccccc2)c1	13.7 µM (active)	inactive	inactive		inactive		20.4 µM (active)		18.8 µM (active)	inactive	inactive	inactive		inactive			inactive	18.2 µM (active)		
CCSC(C)CC1CC(=O)C(/C(CC)=N/OC/C=C/Cl)=C(O)C1 (stereo unspecified)	inactive	inactive		inactive	inactive	inactive	inactive		inactive	inactive	inactive	inactive		inactive	inactive	inactive	inactive	inactive	inactive	inactive
CN(C)CCc1c[nH]c2ccccc12	inactive	108 µM (active)	inactive			inactive			0.0166 µM (active)	0.0109 µM (active)	inactive	inactive	inactive	inactive		inactive	inactive		inactive	inactive
CC(C)(C)N(NC(=O)c1ccc(Cl)cc1)C(=O)c1ccccc1	inactive	inactive	inactive			inactive	inactive		inactive	inactive		inactive		inactive	inactive	inactive	inactive	inactive		inactive
COC(=O)COc1ccc(Cl)cc1Cl	inactive	inactive	inactive	inactive	inactive	inactive	inactive	inactive	inactive	inactive	inactive	inactive	inactive	inactive		inactive				
CN(C)[C@@H]1C(=O)C(C(N)=O)=C(O)[C@@]2(O)C(=O)C3=C(O)c4c(O)ccc(Cl)c4[C@@](C)(O)[C@H]3C[C@@H]12	inactive	inactive			inactive	inactive								inactive	inactive	inactive	inactive	inactive		
O=C(O)C(O)C(O)C(=O)O (stereo unspecified)	inactive	inactive	inactive			inactive	inactive		inactive	inactive	inactive	inactive	inactive	inactive	inactive	inactive	inactive	inactive	inactive	inactive
CCOP(=O)(NC(C)C)Oc1ccc(SC)c(C)c1 (stereo unspecified)	inactive	15.4 µM (active)	inactive			inactive		inactive	inactive		inactive	inactive				inactive	inactive			
CCOCn1c(-c2ccc(Cl)cc2)c(C#N)c(Br)c1C(F)(F)F	34.4 µM (active)	24.3 µM (active)	inactive			22.9 µM (active)	10.2 µM (active)		inactive	inactive	inactive	inactive		inactive		inactive		22.9 µM (active)		
CC(C)CC(C)Nc1ccc(Nc2ccccc2)cc1 (stereo unspecified)	53.5 µM (active)	23.9 µM (active)	inactive			45 µM (active)	inactive			inactive								inactive		
C=CCC1([C@H](C)CCC)C(=O)NC(=O)NC1=O	inactive	inactive	inactive	inactive	inactive	inactive	inactive	inactive					inactive	inactive		inactive		inactive	inactive	inactive
O=C1C[C@@H]2OCC=C3CN4CC[C@]56c7ccccc7N1[C@H]5[C@H]2[C@H]3C[C@H]46	inactive		inactive	inactive	inactive	inactive	inactive	inactive					inactive	inactive		inactive	inactive	inactive	inactive	inactive
O=c1c(C2CC(c3ccc(-c4ccc(Br)cc4)cc3)Cc3ccccc32)c(O)sc2ccccc12 (stereo unspecified)	29.8 µM (active)		inactive	inactive	inactive	inactive	8.9 µM (active)	inactive	inactive	inactive	inactive	inactive	inactive	inactive	inactive	inactive	inactive	inactive		
CCCCCCBr	inactive		inactive	inactive	inactive	inactive	inactive	inactive	inactive	inactive	inactive	inactive		inactive		inactive	inactive	inactive	inactive	inactive
[O]=[Cd]	inactive		inactive	inactive	inactive	inactive	inactive	inactive	inactive		inactive	inactive	inactive	inactive		inactive	inactive	inactive		inactive
